Data published in PubChem BioAssay (NCI).
This is part of a sample that, as a whole, favours compounds with a hit. Of some 83,000 tested, about 20% had one in any assay.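 Single-concentration screen, 48 h exposure, 96-well plates. Endpoint: percent growth. Below 10 = active.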 Unmarked numbers belong to inactive results. Calls of active or inactive are those of the source.

Assays:
Assay in all cases: NCI-60 one-dose screen, 48 h (100 = growth as untreated, 0 = no growth, -100 = all killed)
Conditions in all cases: 10 µM unless noted
RPMI-8226 leukemia = test system: RPMI-8226 leukemia
OVCAR-8 ovarian = test system: OVCAR-8 ovarian
OVCAR-5 ovarian = test system: OVCAR-5 ovarian
OVCAR-4 ovarian = test system: OVCAR-4 ovarian
SK-OV-3 ovarian = test system: SK-OV-3 ovarian
IGROV1 ovarian = test system: IGROV1 ovarian
OVCAR-3 ovarian = test system: OVCAR-3 ovarian
HS 578T breast = test system: HS 578T breast
NCI/ADR-RES ovarian = test system: NCI/ADR-RES ovarian
T-47D breast = test system: T-47D breast
BT-549 breast = test system: BT-549 breast
MDA-MB-435 melanoma = test system: MDA-MB-435 melanoma
SW-620 colon = test system: SW-620 colon
MCF7 breast = test system: MCF7 breast
HCT-116 colon = test system: HCT-116 colon
HCC-2998 colon = test system: HCC-2998 colon
KM12 colon = test system: KM12 colon

SMILES | growth (RPMI-8226 leukemia) | growth (OVCAR-8 ovarian) | growth (OVCAR-5 ovarian) [%] | growth (OVCAR-4 ovarian) | growth (SK-OV-3 ovarian) [%] | growth (IGROV1 ovarian) | growth (OVCAR-3 ovarian) | growth (HS 578T breast) [%] | growth (NCI/ADR-RES ovarian) | growth (T-47D breast) | growth (BT-549 breast) | growth (MDA-MB-435 melanoma) | growth (SW-620 colon) | growth (MCF7 breast) | growth (HCT-116 colon) | growth (HCC-2998 colon) [%] | growth (KM12 colon)
COc1ccc(/C(=N\O)c2cc(C)c(OC)c(C)c2)cc1O | 12.7% | 15.3% | 46.7 | 67% | 51.2 | 30.3% | 10.1% | 33.5 | 28.6% | 84.9% | 19.3% | -23.8% (active) | 31% | 19.1% | 6.63% (active) | 26.2 | 14.8%
CCCn1c(N)c(C(N)=O)sc1=S | 94.5% | 106% | 90.8 | 111% | 103 | 100% | 103% | 95.7 | 104% | 94.8% | 118% | 109% | 101% | 106% | 101% | 110 | 97.4%
COc1ccc(-c2nnc(N3CCN(C(=O)CN4CCN(c5ccc(OC)cc5)CC4)CC3)nc2-c2ccc(OC)cc2)cc1 | -59.8% (active) | -54.9% (active) | 111 | -48.3% (active) | 101 | -60.8% (active) | -96.1% (active) | 21 | -40.6% (active) | -64.5% (active) | -81.8% (active) | -68.1% (active) | -92.5% (active) | -69.8% (active) | -41.1% (active) | 33.9 | -13.1% (active)
NC(=O)C(O)(c1ccccc1)c1ccccc1 | 93.2% | 98.2% | 110 | 101% | 97.2 | 111% | -48.6% (active) | 97.1 | 102% | 90.1% | 113% | 103% | 96% | 91.5% | 103% | 98.5 | 96.9%
Nc1c(C(=O)Nc2ccccc2Cl)sc2nc3c(cc12)CN(Cc1ccccc1)CC3 | 103% | 118% | 95.5 | 113% | 91.2 | 87.5% | 85.1% | 108 | 99.8% | 87.8% | 93.8% | 107% | 94.1% | 92.9% | 103% | 96.5 | 96.1%
COc1ccc(-c2[nH]c3ccc(OC)cc3c2C=C(C#N)C#N)cc1 | -11.5% (active) | 57.3% | 55.8 | 39.5% | 41.7 | 39.1% | -14.1% (active) | 52.4 | 1.87% (active) | 33.8% | 55.1% | -62.5% (active) | 26.5% | 17.1% | 19% | 50.3 | 20.1%
Cc1ccc(C(=O)O)o1 | 114% | 108% | 105 | 100% | 101 | 102% | 103% | 118 | 101% | 102% | 97.9% | 108% | 107% | 105% | 96.1% | 102 | 96.9%
CCOC(=O)C1=C(C)n2nc(CC#N)c(C#N)c2NC1c1ccc(Cl)cc1 (configuration not stated) | 101% | 108% | 103 | 99.3% | 105 | 84.1% | 89.3% | 106 | 91.9% | 110% | 92% | 100% | 97.5% | 90.2% | 101% | 99.9 | 85.4%
COc1cc(F)c(-c2nc3c(C)cccc3n2Cc2c(F)cccc2F)c(F)c1 | 68.2% | 90.5% | 94.6 | 77.6% | 90.5 | 69.4% | 96.2% | 91.6 | 77.9% | 71.4% | 98.5% | 94.8% | 91.6% | 78.5% | 74.6% | 82.1 | 90.1%
O=C1C(Cl)=C(NCCCN(CCCNC2=C(Cl)C(=O)c3ccccc3C2=O)C2=C(Cl)C(=O)c3ccccc3C2=O)C(=O)c2ccccc21 | 45.4% | 39.2% | 121 | 33.9% | 93.8 | 54.8% | -0.584% (active) | 67.6 | 76.1% | 51.8% | 85.6% | -86.5% (active) | 47.6% | -19.9% (active) | 4.83% (active) | 92.4 | 80.1%
CCn1cc(C(=O)O)c(=O)c2cc(F)c(N3CCN(CC(=O)Nc4ccc(/C(C)=N/OC)cc4)CC3)cc21 | 105% | 92.3% | 101 | 103% | 85.1 | 94.6% | 97.6% | 94.7 | 97.8% | 70.3% | 92.5% | 102% | 110% | 93.8% | 104% | 101 | 94.5%
CCc1n(Cc2ccc3ccccc3c2)c2ccccc2[n+]1Cc1ccc2ccccc2c1 | 13.5% | 55.1% | 75.7 | 18.3% | 83 | 45.8% | 34.3% | 82.7 | 105% | 25.4% | 58.7% | 46.7% | 77.1% | 49.6% | 51.5% | 58 | 39.6%
CCCCn1c(=O)c(/C=C/C(=O)/C=C/c2ccc(O)c(OC)c2)cc2ccc(Cl)cc21 | -14.2% (active) | -4.03% (active) | 49.6 | 26.1% | 59.2 | 6.29% (active) | -26.2% (active) | 47.8 | 14.8% | 25.3% | 11.4% | 2.81% (active) | 16.1% | 46.3% | -55.5% (active) | 33.3 | 6.78% (active)
C=CCn1c(CN2CCN(c3cc4c(cc3F)c(=O)c(C(=O)O)cn4C3CC3)CC2)n[nH]c1=S | 109% | 100% | 94 | 105% | 108 | 96.2% | 102% | 95 | 99.2% | 103% | 105% | 102% | 105% | 95.7% | 105% | 107 | 99.4%
COC(=O)/C=C1\SC(=Nc2cccc(OC)c2)N(CCc2c[nH]c3ccccc23)C1=O | 19.6% | 52.3% | 96 | 69.7% | 72.4 | 71.7% | 57% | 81 | 62.9% | 46.1% | 52.3% | 62.5% | 78.2% | 25.8% | 50.1% | 97 | 48.3%
O=CN1N=C(c2ccc(Cl)cc2)CC1c1cccc(Nc2ccnc3cc(C(F)(F)F)ccc23)c1 (configuration not stated) | 26.4% | 52.8% | 99.7 | 36.1% | 72.4 | 74.2% | 62.2% | 87.7 | 55.4% | 42.6% | 53.9% | 54.3% | 89.8% | 38% | 56.3% | 76.7 | 59.2%
